Inconclusive results are not listed. Calls of active or inactive are those of the source. Calls follow the shape of the full dose curve.
Experiment: Primary qHTS to identify inhibitors of SARS-CoV-2 cell entry (AID 1645846); also: nearly all actives have a fitted effect of over 45% in size
Details: SARS-CoV-2 pseudovirus cell entry assay, luminescence; activity change, negative = inhibition: at 57.1 µM (top of the series) unless noted; series mostly up to 57.1 µM
Outline: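 HEK293-ACE2 (Expi293F, stable hACE2), 1500 cells/well, o/n 37C; cpd 23 nL pin, 1 h; MLV-PP w/ SARS-CoV-2-S (Wuhan-Hu-1, Δ19 C-term); 48 h 37C; Bright-Glo luminescence; normalized vs S-PP and bald PP.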
Potency is read from the fitted curve at half-maximal effect.

Structure (SMILES)	activity change, negative = inhibition [%]	outcome	Potency
C#CC(O)(C=CCl)CC (stereo not given)	-20.1	–	–
CC(C)NC(C)C	–	inactive	–
COc1ccc2c(c1OC)C(=O)O[C@H]2[C@@H]1c2cc3c(cc2CCN1C)OCO3	–	inactive	–
C[C@](O)(CS(=O)(=O)c1ccc(F)cc1)C(=O)Nc1ccc(C#N)c(C(F)(F)F)c1	-4.4	–	–
C=CCC1(C(C)CC)C(=O)NC(=O)NC1=O (stereo not given)	-17.9	–	–
Oc1ccc(Cl)cc1	-1.58	–	–
O=c1c(C2CC(c3ccc(-c4ccc(Br)cc4)cc3)Cc3ccccc32)c(O)sc2ccccc12 (stereo not given)	–	–	14.1 µM (active)
Nc1ccc([As](=O)(O)O)cc1	-1.46	–	–
C[C@]12CC[C@H]3[C@@H](CC[C@@]45O[C@H]4C(O)=C(C#N)C[C@]35C)[C@H]1CC[C@H]2O	-26.2	–	–
O=[N+]([O-])O[C@H]1CO[C@H]2[C@@H]1OC[C@H]2O[N+](=O)[O-]	-33.3	–	–

— PubChem BioAssay (NCATS)
